Source: PubChem
TRPV1 PAM = HTS Assay for Compounds that Act as Potentiators of the Vanilloid Receptor 1 | Transient receptor potential cation channel subfamily V member 1 (Homo sapiens), Q8NER1 | TRPV1-expressing cells, Fluo-8 calcium influx, capsaicin EC20 potentiation | potentiation, % at 8.33 µM | hit rate 0.02% among 320,000 | AID 540277, 2011; in the data active means potentiation above about 80%; inconclusive means between about 30% and that limit; further: 0% is about no effect
Target sequence (Q8NER1 whole entry, looked up): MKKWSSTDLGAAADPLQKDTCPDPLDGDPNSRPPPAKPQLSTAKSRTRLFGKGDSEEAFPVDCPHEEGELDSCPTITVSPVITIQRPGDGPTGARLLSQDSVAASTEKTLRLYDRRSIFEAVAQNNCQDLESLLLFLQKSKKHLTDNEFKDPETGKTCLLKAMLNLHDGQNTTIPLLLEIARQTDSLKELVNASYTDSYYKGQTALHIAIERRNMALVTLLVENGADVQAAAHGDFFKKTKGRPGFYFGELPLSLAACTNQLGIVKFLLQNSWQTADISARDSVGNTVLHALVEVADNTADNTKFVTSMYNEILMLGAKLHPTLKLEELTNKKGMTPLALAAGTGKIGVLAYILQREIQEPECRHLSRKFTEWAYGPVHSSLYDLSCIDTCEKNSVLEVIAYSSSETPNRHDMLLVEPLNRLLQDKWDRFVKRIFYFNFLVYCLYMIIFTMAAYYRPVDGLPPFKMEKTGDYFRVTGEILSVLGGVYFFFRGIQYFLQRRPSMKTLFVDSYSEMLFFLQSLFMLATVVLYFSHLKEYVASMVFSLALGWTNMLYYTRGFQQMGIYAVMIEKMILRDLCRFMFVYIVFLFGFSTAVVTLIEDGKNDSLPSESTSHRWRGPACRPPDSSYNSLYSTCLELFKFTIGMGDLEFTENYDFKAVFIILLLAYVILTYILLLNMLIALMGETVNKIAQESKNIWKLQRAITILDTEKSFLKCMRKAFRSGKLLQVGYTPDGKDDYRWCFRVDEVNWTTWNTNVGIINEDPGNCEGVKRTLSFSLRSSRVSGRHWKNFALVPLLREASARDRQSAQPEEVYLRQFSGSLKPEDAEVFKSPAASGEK
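Fluo-8 calcium influx in TRPV1-expressing cells, kinetic read (ex 480/em 520 nm). Compound added and read 3 min for agonist activity, followed by capsaicin at EC20 final and 2 min further read for enhancement.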
ELG1 DNA repair = qHTS screen for small molecules that inhibit ELG1-dependent DNA repair in human embryonic kidney (HEK293T) cells expressing luciferase-tagged ELG1; HEK293T ELG1-luciferase reporter, luminescence, 16 h; DNA damage induced by 5-fluorouridine; Potency, µM (top dose mostly 46.1 µM), without a hit: top-dose activity change, negative = inhibition, hits mostly inhibitors; hit rate 2.3% among 330,000; further: potency means the concentration at half of the fitted maximal effect; on the % scale 0 is the no-effect control and ±100 the full control effect; nearly all actives have a fitted effect of over 55% in size
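DMSO vehicle served as the neutral condition. Each well held 2,000 cells given 5-fluorouridine plus compound; after 16 hr at 37 °C/5% CO2, ONE-Glo was added and luciferase measured 30 min later.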
Giardia kill = Small Molecules that selectively kill Giardia lamblia: qHTS. AID 540267, 2011. activity change, % at 7.66 µM, hits read low. Giardia lamblia trophozoite viability. hit rate 0.15% among 340,000; in the data active means activity change below about -80%; inconclusive means between about -30% and that limit;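 further: parasites exposed to compound for two days anaerobically before the ATP read; on the % scale 0 is the no-effect control and ±100 the full control effect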
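Compounds were tested on trophozoites seeded at 100 cells/well and held 48 hrs at 37 deg C anaerobically. An ATP-based luminescent kit measured the remaining live cells.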
FUS suppressor = qHTS for Suppressors of FUS Proteinopathy: Primary screen using FUS-linked yeast assay | Potency, µM (titrated, usually from 76.6 µM), most hits filed as activators | hit rate 0.24% among 390,000 | AID 1347120, 2019 | S. cerevisiae FUS-expressing, growth rescue, OD600, 24 h;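 further: potency means the concentration at half of the fitted maximal effect; plate controls were DMSO vehicle for no effect and reference control for full effect; nearly all actives have a fitted effect of over 55% in size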
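Quantitative HTS measuring growth restoration of FUS-toxic yeast. Galactose-induced cells (OD 0.005) were exposed 24hr at 30C to compounds at several concentrations, then absorbance at 600 nm was recorded.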
TRPV1 agonist = HTS Assay for Compounds that Act as Agonists of the Vanilloid Receptor 1; Transient receptor potential cation channel subfamily V member 1 (Homo sapiens), Q8NER1; TRPV1-expressing cells, Fluo-8 calcium influx, agonist mode; activation, % at 8.33 µM; hit rate 0.19% among 320,000; AID 540275, 2011; in the data active means activation above about 80%; inconclusive means between about 30% and that limit; further: 0% is about no effect
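Cells expressing TRPV1 were dye-loaded with Fluo-8 and read kinetically: 10 s baseline, 3 min after compound (agonist portion), then 2 min after EC20 capsaicin (allosteric enhancer portion). Calcium-bound dye fluorescence at 480/520 nm.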
ELG1 FLuc counter = qHTS screen for small molecules that inhibit ELG1-dependent DNA repair: Hit Confirmation in Cell-Based Luciferin Assay; shares compounds with ELG1 DNA repair; cell-free firefly luciferase luminescence counter-screen, ViewLux; Potency, µM (doses to about 46.1 µM), without a hit: at the highest dose activity change, negative = inhibition, usual class: inhibitors; hit rate 3% among 350; AID 624247, 2012; further: potency means the concentration at half of the fitted maximal effect; on the % scale 0 is the no-effect control and ±100 the full control effect
ELG1-Luc inh = HTS assay for small molecules that inhibit ELG1-dependent DNA repair in human embryonic kidney (HEK293T) cells expressing luciferase-tagged ELG1: Hit Confirmation | Potency, µM (titrated, usually from 46.1 µM), without a hit: at the highest dose activity change, negative = inhibition, actives largely listed as inhibitors | AID 624248, 2012 | HEK293T ELG1-luciferase levels, luminescence; cells co-treated with 5-fluorouridine | shares compounds with ELG1 DNA repair | hit rate 68% among 670; further: potency means the concentration at half of the fitted maximal effect; on the % scale 0 is the no-effect control and ±100 the full control effect; nearly all actives have a fitted effect of over 55% in size
ELG1-Luc MMS = inhibits ELG1-dependent repair under MMS stimulation in HEK293T cells | hit rate 53% among 670 | shares compounds with ELG1 DNA repair | AID 624249 | HEK293T luciferase-tagged ELG1 level, MMS stimulated | Potency, µM (doses to about 46.1 µM), for inactives: top-dose activity change, negative = inhibition, actives largely listed as inhibitors; further: potency means the concentration at half of the fitted maximal effect; on the % scale 0 is the no-effect control and ±100 the full control effect; nearly all actives have a fitted effect of over 60% in size
ELG1 5FU viab = qHTS screen for small molecules that inhibit ELG1-dependent DNA repair: Hit Confirmation with 5FU Viability | shares compounds with ELG1 DNA repair | cell viability with 5-FU, ELG1-dependent repair | Potency, µM (highest dose often 46.1 µM), for inactives: top-dose activity change, negative = viability loss, actives largely listed as cytotoxic | 670 tested, under 10 active | AID 624250, 2012;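 further: ELG1-luc HEK293T cells cotreated with 5-fluorouridine at 10 µM final; potency means the concentration at half of the fitted maximal effect; viability measured 16 h after compound addition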
ELG1 MMS viab = qHTS screen for small molecules that inhibit ELG1-dependent DNA repair: Hit Confirmation with MMS Viability; shares compounds with ELG1 DNA repair; Cell viability with MMS, ELG1-dependent DNA repair; Potency, µM (series often up to 46.1 µM), inactives show at the highest dose activity change, negative = viability loss, most hits filed as cytotoxic; hit rate 33% among 670;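 further: ELG1-luc HEK293T cells co-treated with 10 µM MMS; potency means the concentration at half of the fitted maximal effect; viability read 16 h after compound addition; on the % scale 0 is the no-effect control and ±100 the full control effect; nearly all actives have a fitted effect of over 60% in size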
Cell viab unstim = qHTS screen for small molecules that inhibit ELG1-dependent DNA repair: Hit Confirmation with Unstimulated Viability Assay | shares compounds with ELG1 DNA repair | cell viability counter-screen, unstimulated, luminescence | Potency, µM (doses to about 45.9 µM), inactives show at the top dose activity change, negative = loss of viability, most hits filed as cytotoxic | hit rate 8% among 900 | AID 624252, 2012;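 further: potency means the concentration at half of the fitted maximal effect; compound exposure lasted 16 hours before reading; on the % scale 0 is the no-effect control and ±100 the full control effect; nearly all actives have a fitted effect of over 55% in size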
FLuc biochem = qHTS screen for small molecules that inhibit ELG1-dependent DNA repair: Hit Confirmation in Biochemical Luciferin Assay; purified firefly luciferase, luminescence counter-screen; Potency, µM (series often up to 57.5 µM), without a hit: at the top dose activity, negative = inhibition, most hits filed as inhibitors; hit rate 10% among 350; shares compounds with ELG1 DNA repair; further: potency means the concentration at half of the fitted maximal effect; on the % scale 0 is the no-effect control and ±100 the full control effect
Active calls of the source: *; i = inactive; ? = inconclusive; · = no result shown. Most compounds without a hit are left out; they make up all but 2.3% or so of the library. Unless noted, the call rests on the fitted dose curve; in most records, active means well fitted curve in the direction sought with a large enough effect; inconclusive means small, poorly fitted or top-dose-only effect, or another doubt; inactive means no such curve, though single readings can be large; an effect the other way counts as inactive or inconclusive.

SMILES | TRPV1 PAM | ELG1 DNA repair | Giardia kill | FUS suppressor | TRPV1 agonist | ELG1-Luc inh | ELG1-Luc MMS | ELG1 5FU viab | ELG1 MMS viab | Cell viab unstim | others
Cc1ccc(NC(=O)C2CCN(c3ncnc4c3nc3n4CCCCC3)CC2)cc1Cl | ? | 2.3µM* | 15 | i | 3 | 10µM* | 18µM* | ? | -14% | ? | ELG1 FLuc counter=-1%;FLuc biochem=0%
CSc1ccc(Cl)c(C(=O)Nc2cc(S(=O)(=O)N3CCOCC3)ccc2N2CCOCC2)c1 | · | 18µM* | 35 | i | · | · | · | · | · | ·
COc1ccc(NC(=O)C2(c3cccs3)CCOCC2)cc1Cl | · | · | · | i | · | · | · | · | · | ·
O=C(N/N=C/c1sc(N2CCOCC2)nc1-c1ccccc1)c1cccc(S(=O)(=O)N2CCOCC2)c1 | -15 | 4.6µM* | -12 | ? | 3 | 4µM* | 6.3µM* | 0% | ? | ?
CCc1ccc2occ(CC(=O)Nc3ccccc3C(F)(F)F)c2c1 | · | · | · | i | · | · | · | · | · | ·
CCOC(=O)c1[nH]c2ccccc2c1NC(=O)c1ccc(Br)cc1 | · | · | · | i | · | · | · | · | · | ·
CCC(CO)Oc1cc(NCc2ccccc2O)c2ncn(C(C)C)c2c1 (stereo not drawn) | · | 2.3µM* | -5 | i | · | 8.9µM* | 4.4µM* | 6% | 4.4µM* | ?
COc1ccc(N2CCN(C(=O)c3ccc4c(=O)n(CCc5ccc(OC)c(OC)c5)c(=O)[nH]c4c3)CC2)cc1 | -2 | 1.8µM* | 2 | i | 1 | 16µM* | 13µM* | 7% | ? | ?
O=S(=O)(c1c(Cl)cc(Br)cc1Cl)N1CCN(C(=S)NC2CC2)CC1 | · | 4.1µM* | 6 | i | · | 4µM* | 16µM* | ? | 14µM* | -12%
C[C@H](CO)N1C[C@H](C)[C@@H](CN(C)C(=O)Nc2ccc(C(F)(F)F)cc2)Oc2c(NC(=O)Nc3ccc4c(c3)OCO4)cccc2C1=O | · | 0.58µM* | -20 | ? | · | 2µM* | -18% | ? | 9% | -12% | ELG1 FLuc counter=6%;FLuc biochem=?
N#C/C(=C\c1cccnc1)c1ccccn1 | ? | ? | -23 | i | -1 | · | · | · | · | 4% | ELG1 FLuc counter=44%;FLuc biochem=-3%
COc1cccc(C(=O)N/N=c2\oc3c(OC)cccc3cc2C(=O)NCc2ccccc2)c1 | 2 | 4.1µM* | -18 | i | 4 | 2.2µM* | ? | ? | 4% | -13%
c1ccc(-n2cnc3ccccc32)cc1 | -14 | ? | 10 | i | 4 | · | · | · | · | ·
CCCCOc1ccc(C(=O)NCC(=O)OCCCOC(=O)CNC(=O)c2ccc(OCCCC)cc2)cc1 | · | · | · | i | · | · | · | · | · | ·
CCCCCCC[C@@H](C/C=C/CCC(=O)N(C)C/C(=C/Cl)C/C(=C\C(=O)N1CC(OC)=CC1=O)OC)OC | · | ? | ? | ? | · | · | · | · | · | ?
O=S(=O)(c1ccc(Cl)c(NC(=S)N/N=C/c2ccc(O)cc2)c1)N1CCOCC1 | 0 | 23µM* | -3 | · | -6 | · | · | · | · | ·
O=C(Cn1cnc2cc([N+](=O)[O-])ccc2c1=O)Nc1cccc(S(=O)(=O)N2CCOCC2)c1 | 18 | 3.3µM* | 2 | i | -6 | ? | 28% | ? | -11% | ?
COc1cc(C(=O)NCCOc2cc(C)ccc2C(C)C)cc(OC)c1OC | -5 | 4.6µM* | -15 | i | -2 | 14µM* | 7.1µM* | -4% | 5.6µM* | ?
COc1ccc(C)c2sc(N(Cc3cccnc3)C(=O)C3CCCCC3)nc12 | · | · | · | i | · | · | · | · | · | ·
O=C(NC1CCCCC1)c1ccc(CSc2nc3ccncc3n2Cc2cccc(F)c2)cc1 | · | · | · | i | · | · | · | · | · | ·
COc1ccc2nc3oc(C(=O)NCc4ccccc4OC)cc3cc2c1 | · | · | · | i | · | · | · | · | · | ·
COc1cccc(CNC(=O)c2sc3nc(C)cc(C)c3c2-n2cccc2)c1OC | · | · | · | i | · | · | · | · | · | ·
COc1ccc(C2N=C(Nc3nc4ccccc4o3)NC3=C2C(=O)CC(C)(C)C3)cc1 (stereo not drawn) | · | · | -17 | · | · | · | · | · | · | ·
O=[N+]([O-])c1cc(Cl)ccc1N1CCN(c2cccc(C(F)(F)F)c2)CC1 | -1 | -5% | -12 | i | 1 | · | · | · | · | ·
CCOc1ccc(C2C(=O)N(C3CCCCC3)CC(=O)N2Cc2ccccc2OC)cc1OC (stereo not drawn) | · | · | · | i | · | · | · | · | · | ·
